High-throughput results as filed in PubChem BioAssay.
In the library only some 1.4% were active in any assay of this set; here they are far more common.
EBNA-1 inhibitor – EBNA-1 DNA-binding inhibitors, primary screen, biochemical, fluorescence polarization; inhibition, % at 14.8 µM; actives 0.34% (n = 300,000); in the data active means inhibition above about 28%
ZTA counter – ZTA (EBV) inhibition in EBNA-1 counter-screen; P03206; ZTA-DNA binding, fluorescence polarization; inhibition, % at 11 µM; actives 0.15% (n = 320,000); in the data active means inhibition above about 33%
Target sequence (P03206 whole entry, looked up): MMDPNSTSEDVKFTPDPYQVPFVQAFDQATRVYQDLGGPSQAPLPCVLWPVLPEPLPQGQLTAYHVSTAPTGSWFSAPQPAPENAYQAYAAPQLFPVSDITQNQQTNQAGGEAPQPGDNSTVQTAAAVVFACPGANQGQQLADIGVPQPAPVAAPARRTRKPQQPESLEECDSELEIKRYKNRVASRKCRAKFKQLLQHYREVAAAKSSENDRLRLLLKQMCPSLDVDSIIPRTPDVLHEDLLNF
LYPLA1 inh – LYPLA1 inhibitors, primary screen, counter-screen for PME1 inhibitor project, biochemical, fluorescence polarization, FP-Rh probe ABPP. recombinant LYPLA1. inhibition, % at 5.9 µM. actives 0.16% (n = 320,000);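 active means inhibition above the mean of all tested compounds plus 3 SD, set per campaign, cut at about 14% in these data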;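 further: inhibitors block serine hydrolase probe labeling of LYPLA1 so polarization falls; 0% = enzyme with DMSO and 100% = wells lacking LYPLA1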
LYPLA2 counter – LYPLA2 inhibitors, primary screen, counter-screen for PME1 inhibitor project, biochemical, fluorescence polarization, FP-Rh probe ABPP; recombinant LYPLA2; inhibition, % at 5.9 µM; actives 0.38% (n = 320,000); AID 2177, 2009;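 active means inhibition above the screen-wide mean plus 3 SD, limit set per campaign, cut at about 26% in these data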;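 further: 0% = LYPLA2 with DMSO and 100% = wells lacking LYPLA2 enzyme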
Target sequence (O95372 whole entry, looked up): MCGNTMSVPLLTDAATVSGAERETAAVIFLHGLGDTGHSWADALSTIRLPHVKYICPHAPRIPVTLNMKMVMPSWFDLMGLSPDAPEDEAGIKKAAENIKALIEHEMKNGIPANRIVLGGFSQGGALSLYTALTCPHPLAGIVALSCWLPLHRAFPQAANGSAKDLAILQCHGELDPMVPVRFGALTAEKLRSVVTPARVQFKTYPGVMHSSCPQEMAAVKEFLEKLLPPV
LANA-H2A inh – blockers of LANA interaction with H2A/H2B – biochemical, FP readout, HTS, primary screen | AID 2629, 2010 | cell-free LANA-H2A/H2B peptide, fluorescence polarization | actives 0.6% (n = 320,000) | Protein LANA1 (Human herpesvirus 8 type P (isolate GK18)), Q9QR71 | inhibition, % (concentration not given with the values); in the data active means inhibition mostly above about 10%, no sharp cut-off; inactive means mostly below about 6.7%
LYPLA1 conf – LYPLA1 inhibitors, retest, confirmation, counter-screen for PME1 inhibitor project, biochemical, fluorescence polarization, FP-Rh probe ABPP; shares compounds with LYPLA1 inh; recombinant LYPLA1; inhibition, % at 5.9 µM; actives 69% (n = 480);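 active means mean inhibition across replicates above the hit cutoff set in the primary screen, cut at about 15% in these data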;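 further: loss of FP-Rh probe labeling of LYPLA1 seen as lower polarization; 0% = LYPLA1 with DMSO and 100% = wells lacking LYPLA1 enzyme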
An asterisk follows results filed as active.

Screening COC(=O)c1ccc(Oc2ccc(S(=O)(=O)N3CCCCC3)cc2N)cc1 returned EBNA-1 inhibitor 13, ZTA counter -2, LYPLA1 inh 26*, LYPLA2 counter 17, LANA-H2A inh -4 and LYPLA1 conf 47*.
For Cc1ccc(NC(=O)CN(C)C(=O)c2cccc(S(=O)(=O)NCc3ccco3)c2)cc1 the results were ZTA counter -8, LYPLA1 inh -4, LYPLA2 counter -2 and LANA-H2A inh -2.
Screening CC(C)CNC(=O)c1cccc(NC(=O)c2ccc3c(c2)C(=O)N(C)C3=O)c1 returned EBNA-1 inhibitor 1, ZTA counter 5, LYPLA1 inh 26*, LYPLA2 counter 15, LANA-H2A inh 6 and LYPLA1 conf 27*.
For Cc1[nH][nH]c(=O)c1N=Nc1ccc(Br)c(Cl)c1 the results were EBNA-1 inhibitor -10, ZTA counter -12, LYPLA1 inh 24*, LYPLA2 counter 11, LANA-H2A inh 17 and LYPLA1 conf 18*.
CCOC(=O)CCCSc1nnc(CCCCCN2C(=O)c3cccc4cccc(c34)C2=O)o1 was read as EBNA-1 inhibitor 7, ZTA counter -3, LYPLA1 inh 45*, LYPLA2 counter 20, LANA-H2A inh 4 and LYPLA1 conf 52*.
Screening Cc1cc(C)cc(N(C(=O)c2ccccn2)C(C(=O)NC2CCCCC2)c2cccs2)c1 (stereo unspecified) returned EBNA-1 inhibitor -13, ZTA counter -21, LYPLA1 inh 17*, LYPLA2 counter -4, LANA-H2A inh -1 and LYPLA1 conf 2.
`CC(NC(=O)c1ccco1)C(=O)N1CCN(c2cccc(C(F)(F)F)c2)CC1` (stereo unspecified) gave ZTA counter -2, LYPLA1 inh 34*, LYPLA2 counter 17, LANA-H2A inh -1 and LYPLA1 conf 45*.
For O=C(C1CCN(S(=O)(=O)c2c(Cl)cccc2Cl)CC1)N1CCCCCCC1 the results were EBNA-1 inhibitor -11, ZTA counter 7, LYPLA1 inh -5, LYPLA2 counter -10 and LANA-H2A inh -1.
Screening COc1ccc(NC(=O)CN2C(=O)NC3(CCCc4ccccc43)C2=O)c(OC)c1 (stereo unspecified) returned LANA-H2A inh -4.
Screening CCCCc1cc(=O)oc2cc(OCc3nn[nH]n3)c(Cl)cc12 returned EBNA-1 inhibitor -6, ZTA counter 9, LYPLA1 inh 22*, LYPLA2 counter 17, LANA-H2A inh 0 and LYPLA1 conf 21*.
`Cc1n[nH]c(C)c1N1C(=O)c2cccc3c(N4CCCCCC4)ccc(c23)C1=O` gave EBNA-1 inhibitor 9, ZTA counter -8, LYPLA1 inh 20*, LYPLA2 counter 22, LANA-H2A inh 65* and LYPLA1 conf 19*.
COc1cc(CNc2ccc(O)cc2)cc(Br)c1OCc1ccccc1F was read as EBNA-1 inhibitor 7, ZTA counter 28, LYPLA1 inh 18*, LYPLA2 counter 18, LANA-H2A inh 6 and LYPLA1 conf -1.
O=C(NC(=S)NCCCN1CCOCC1)c1ccc(Br)cc1 was read as EBNA-1 inhibitor -8, ZTA counter -7, LYPLA1 inh -2, LYPLA2 counter 2 and LANA-H2A inh 2.
COc1ccc(CC(=O)OC(C)C(=O)NCc2ccc3c(c2)OCO3)cc1OC (stereo unspecified) was read as EBNA-1 inhibitor -11, ZTA counter 2, LYPLA1 inh 5, LYPLA2 counter 0 and LANA-H2A inh 0.
For COn1c(-c2ccccc2)nc2ccc(Cl)cc21 the results were EBNA-1 inhibitor 12, ZTA counter 24, LYPLA1 inh 50*, LYPLA2 counter -3, LANA-H2A inh -8 and LYPLA1 conf -1.
Screening CC1CC(C)CN(S(=O)(=O)c2ccc3c(c2)CC(C)N3C(=O)C2CC2)C1 (stereo unspecified) returned EBNA-1 inhibitor -4, ZTA counter -12, LYPLA1 inh 29*, LYPLA2 counter 1, LANA-H2A inh 2 and LYPLA1 conf 31*.
`O=C(O)CC1NC(=S)N(c2ccccc2)C1=O` (stereo unspecified) gave EBNA-1 inhibitor -1, ZTA counter 9, LYPLA1 inh 0, LYPLA2 counter -2 and LANA-H2A inh 5.
`O=C(CCNc1ccc(Cc2ccncc2)cc1)c1cccc([N+](=O)[O-])c1` gave EBNA-1 inhibitor -7, ZTA counter -9, LYPLA1 inh 18*, LYPLA2 counter 20, LANA-H2A inh -2 and LYPLA1 conf 36*.
For COc1ccc(-c2sc3ccccc3c2-c2ccc(O)cc2)cc1 the results were LANA-H2A inh -1.
Screening NC(=O)C1CCN(c2ncnc3c2c(-c2ccccc2)cn3-c2ccccc2)CC1 returned EBNA-1 inhibitor 0, ZTA counter -7, LYPLA1 inh 17*, LYPLA2 counter 18, LANA-H2A inh 0 and LYPLA1 conf 19*.
Screening CCN(CC(=O)Nc1c(F)cccc1F)C(=O)c1ccc2c(c1)OCCO2 returned EBNA-1 inhibitor -12, ZTA counter -15, LYPLA1 inh 1, LYPLA2 counter -2 and LANA-H2A inh -1.
For CC1CCN(C(=O)Cn2nnc(-c3ccc(N)cc3)n2)CC1 the results were EBNA-1 inhibitor -2, ZTA counter -22, LYPLA1 inh 3, LYPLA2 counter 4 and LANA-H2A inh 6.
`CCc1ccccc1NC(=O)CN1CCN(C(=O)CNC(=O)c2ccc(N3CCCC3=O)cc2)CC1` gave ZTA counter -1, LYPLA1 inh -3, LYPLA2 counter 3 and LANA-H2A inh 1.
For Cc1ccc(C(=O)Cc2cc3ccccc3oc2=O)c(C)c1 the results were EBNA-1 inhibitor 6, ZTA counter -5, LYPLA1 inh 2, LYPLA2 counter -6 and LANA-H2A inh 4.
For C#CCOCCOCCOCCNc1nc(N2CCN(C(=O)[C@H](Cc3cc4ccccc4[nH]3)n3cc([C@@H](N)C(C)CC)nn3)CC2)nc(N2CCN(C(=O)[C@H](Cc3cc4ccccc4[nH]3)n3cc([C@@H](N)Cc4ccc(O)cc4)nn3)CC2)n1 (stereo partly specified) the results were EBNA-1 inhibitor 46*, ZTA counter 55*, LYPLA1 inh 17*, LYPLA2 counter -20, LANA-H2A inh -2 and LYPLA1 conf 34*.
